Consider 40 compounds from ChEMBL document CHEMBL4513146, “CO-ADD screening of Karazin Kharkiv National University (Ukraine) compounds”.

Entries with a potency or affinity are not part of this list.

The first experiment concerns Candida albicans. The settings on record: Concentration 32 ug.mL-1; ASSAY_TEST Inhibition of Fungal Growth; detection method Absorption (OD530).
One may read the Inhibition as the drop in the measured response relative to a control, in per cent. As to `COc1cccc(CNC(=O)CSc2nnc3ccc(C(=O)Nc4cccc(F)c4)cn23)c1`, the Inhibition is recorded as 0.25%.
Same read-out and setting: with `Cc1ccc(CNC(=O)CSc2nnc3c4cc(-c5ccc(C)cc5)nn4ccn23)cc1` the figure was -0.39%.
Regarding `Cc1cc2nn(CC(=O)Nc3ccccc3)c(=O)n2c(Nc2ccc(C)c(F)c2)n1`, the Inhibition is on record as 4.54%.
Same read-out and setting: with `O=C(Cn1nc2c(N3CCOCC3)nccn2c1=O)NCc1ccc(F)cc1` the figure was 2.87%; with `Cc1ccc(Oc2nccn3c(=O)n(CC(=O)Nc4ccc(Cl)cc4F)nc23)cc1`, 4.29%; with `Cc1ccc(C(=O)C(C)Sc2nnc3c(=O)n(-c4ccc(F)c(F)c4)ccn23)cc1C` (stereo unspecified), 2.5%.
In the case of `COc1ccc(NC(=O)Cn2nc3cc(C)nc(Nc4cc(C)cc(C)c4)n3c2=O)cc1`, the Inhibition is listed as 1.22%.
For the compound `CCOc1ccc(NC(=O)Cn2c(=O)c3nnc(C(C)C)n3c3ccccc32)cc1`, the Inhibition stood at 1.75%.
The same measure, in the same setting: with `CCCCn1c(=O)c2sccc2n2c(CCC(=O)Nc3ccc(OC(F)(F)F)cc3)nnc12` the figure was -0.1%.
On the same count and under the same terms, with `COc1cc(NC(=O)CSc2nnc3c(=O)n(-c4ccc(C)c(C)c4)ccn23)cc(OC)c1` the figure was 1.66%; with `O=C(CSc1nnc2c(=O)n(-c3cccc(F)c3)ccn12)Nc1ccc(Br)cc1`, 6.65%; with `CCCCOc1ccc(-c2cc3c4nnc(SCC(=O)NCc5ccc(C)cc5)n4ccn3n2)cc1`, 12.04%.
Same read-out and setting: with `CC(=O)c1ccc(NC(=O)Cn2nc3c4cc(-c5ccc(Cl)cc5)nn4ccn3c2=O)cc1` the figure was 29.09%; with `CC(C)(C)NC(=O)Cn1nc2n(Cc3cccs3)c(=O)c3sccc3n2c1=O`, -0.71%.
In the case of `CCc1nnc2ccc(S(=O)(=O)N(Cc3ccc(OC)c(F)c3)c3ccccc3)cn12`, the Inhibition is listed as -0.62%.
On the same count and under the same terms, with `COc1ccc(CNC(=O)CCc2nnc3ccc(-c4ccccc4)nn23)cc1OC` the figure was -1.16%; with `COc1ccc(-c2cc3c4nn(CC(=O)Nc5c(C)cccc5C)c(=O)n4ccn3n2)cc1`, 7.22%.
Regarding `CC(C)Sc1ccc2nn(CC(=O)Nc3ccc(Br)cc3F)c(=O)n2n1`, the Inhibition is recorded as -0.59%.
In the case of `COc1ccccc1Cn1c(=O)c2sccc2n2c(=O)n(Cc3cccc(Br)c3)nc12`, the Inhibition is -0.62%.
As for `COc1ccccc1-n1ccn2c(SCc3ccccc3F)nnc2c1=O`, the Inhibition was determined as 2.31%.
The same measure, in the same setting: with `Cc1ccc(Oc2nccn3c(=O)n(CC(=O)N4CCN(c5ccc(F)cc5)CC4)nc23)cc1` the figure was 0.18%; with `COc1ccccc1-n1ccn2c(SCC(=O)c3ccc(C)cc3C)nnc2c1=O`, 3.89%; with `O=c1c2sccc2n2c(=O)n(Cc3ccc(F)cc3)nc2n1CCc1ccccc1`, 0.78%.
For `CCOc1ccccc1NC(=O)Cn1nc2c(Oc3cccc(OC)c3)nccn2c1=O`, the Inhibition turned out to be 0.7%.
For `Cc1ccc(Oc2nccn3c(=O)n(CC(=O)Nc4ccccc4F)nc23)cc1`, the Inhibition is reported as 5.88%.
On the same count and under the same terms, with `Cc1ccc(-c2cc3c4nn(CC(=O)Nc5ccc(Br)cc5)c(=O)n4ccn3n2)cc1C` the figure was 9.45%.

A further experiment concerns Cryptococcus neoformans. The settings on record: Concentration 32 ug.mL-1; ASSAY_TEST Inhibition of Fungal Growth; detection method Resazurin; Absorption (OD600-OD570); plate type 384well; NBS; CORNING #3640. In general terms: Resazurin is reduced to fluorescent resorufin, in cell work by metabolically active cells.
Regarding `O=S(=O)(c1ccc2nncn2c1)N(Cc1ccccc1F)c1ccc2c(c1)OCCO2`, the Inhibition is recorded as -6.58%.
Still for that read-out and setting: with `Cc1ccc(-c2cc3c4nn(CC(=O)Nc5ccccc5Br)c(=O)n4ccn3n2)cc1C` the figure was -11.06%; with `CC(C)c1nnc2c(=O)n(CC(=O)Nc3ccc(F)cc3)c3ccccc3n12`, -21.16%.
The same measure, in the same setting: with `O=c1c2sccc2n2c(=O)n(Cc3cccc(F)c3)nc2n1Cc1cccs1` the figure was -19.84%; with `CC(=O)c1ccc(N2CCN(C(=O)CCc3nnc4c5cc(-c6ccccc6)nn5ccn34)CC2)cc1`, -8.28%; with `Cc1ccc(-c2ccc3nn(CC(=O)Nc4ccc(Cl)c(C(F)(F)F)c4)c(=O)n3n2)cc1C`, -13.03%.
On to `Cc1ccccc1Cn1nc2c(=O)n(-c3ccc(Br)cc3)ccn2c1=O`, for which the Inhibition is -2.03%.
As to `Cn1c(=O)c2ccc(C(=O)NC3CCCC3)cc2n2c(SCC(=O)Nc3cc(F)ccc3F)nnc12`, the Inhibition is reported as -19.18%.
As to `Cc1ccc(C)c(-c2cc3c4nnc(CCC(=O)NCCc5ccc(Cl)cc5)n4ccn3n2)c1`, the Inhibition is recorded as -40.65%.
As to `CCc1nnc2c(SCC(=O)NCc3ccccc3Cl)nc3ccccc3n12`, the Inhibition was -17.43%.
Same read-out and setting: with `Cc1ccc(NC(=O)Cn2nc3c(SCc4ccc(Cl)cc4)nccn3c2=O)cc1F` the figure was -12.99%; with `Cc1ccc(F)cc1NC(=O)CSc1nnc2ccc(C(=O)Nc3cccc(F)c3)cn12`, -3.99%.
Still for that read-out and setting: with `COc1ccc(NC(=O)c2ccc3nn(CC(=O)N4CCN(c5ccccc5)CC4)c(=O)n3c2)cc1` the figure was -6.91%; with `COc1ccc(C(C)NC(=O)CCc2nnc3ccc(-c4ccc(C)cc4)nn23)cc1OC` (stereo unspecified), -54.1%; with `COc1cccc(CNC(=O)CSc2nnc3ccc(C(=O)Nc4cccc(F)c4)cn23)c1`, -5.04%.
Regarding `Cc1ccc(CNC(=O)CSc2nnc3c4cc(-c5ccc(C)cc5)nn4ccn23)cc1`, the Inhibition is given as -36.09%.
With `Cc1cc2nn(CC(=O)Nc3ccccc3)c(=O)n2c(Nc2ccc(C)c(F)c2)n1`, the Inhibition is given as -5.9%.
Same read-out and setting: with `O=C(Cn1nc2c(N3CCOCC3)nccn2c1=O)NCc1ccc(F)cc1` the figure was -8.56%; with `Cc1ccc(Oc2nccn3c(=O)n(CC(=O)Nc4ccc(Cl)cc4F)nc23)cc1`, -15%; with `Cc1ccc(C(=O)C(C)Sc2nnc3c(=O)n(-c4ccc(F)c(F)c4)ccn23)cc1C` (stereo unspecified), -3.72%.
Still for that read-out and setting: with `COc1ccc(NC(=O)Cn2nc3cc(C)nc(Nc4cc(C)cc(C)c4)n3c2=O)cc1` the figure was -8.99%.
The same measure, in the same setting: with `CCOc1ccc(NC(=O)Cn2c(=O)c3nnc(C(C)C)n3c3ccccc32)cc1` the figure was -9.3%.
In the case of `CCCCn1c(=O)c2sccc2n2c(CCC(=O)Nc3ccc(OC(F)(F)F)cc3)nnc12`, the Inhibition was -18.58%.
On to `COc1cc(NC(=O)CSc2nnc3c(=O)n(-c4ccc(C)c(C)c4)ccn23)cc(OC)c1`, for which the Inhibition was -9.37%.
Still for that read-out and setting: with `O=C(CSc1nnc2c(=O)n(-c3cccc(F)c3)ccn12)Nc1ccc(Br)cc1` the figure was -9.7%; with `CCCCOc1ccc(-c2cc3c4nnc(SCC(=O)NCc5ccc(C)cc5)n4ccn3n2)cc1`, -14.64%.
Still for that read-out and setting: with `CC(=O)c1ccc(NC(=O)Cn2nc3c4cc(-c5ccc(Cl)cc5)nn4ccn3c2=O)cc1` the figure was -18.84%; with `CC(C)(C)NC(=O)Cn1nc2n(Cc3cccs3)c(=O)c3sccc3n2c1=O`, -8.9%.
On the same count and under the same terms, with `CCc1nnc2ccc(S(=O)(=O)N(Cc3ccc(OC)c(F)c3)c3ccccc3)cn12` the figure was -5.32%; with `COc1ccc(CNC(=O)CCc2nnc3ccc(-c4ccccc4)nn23)cc1OC`, -12.03%.
For the compound `COc1ccc(-c2cc3c4nn(CC(=O)Nc5c(C)cccc5C)c(=O)n4ccn3n2)cc1`, the Inhibition is -19.98%.
The same measure, in the same setting: with `CC(C)Sc1ccc2nn(CC(=O)Nc3ccc(Br)cc3F)c(=O)n2n1` the figure was -7.06%.
For `COc1ccccc1Cn1c(=O)c2sccc2n2c(=O)n(Cc3cccc(Br)c3)nc12`, the Inhibition is reported as -14.71%.
Consider `COc1ccccc1-n1ccn2c(SCc3ccccc3F)nnc2c1=O`, for which the Inhibition is listed as -5.25%.
On to `Cc1ccc(Oc2nccn3c(=O)n(CC(=O)N4CCN(c5ccc(F)cc5)CC4)nc23)cc1`, for which the Inhibition is -7.7%.
The same measure, in the same setting: with `COc1ccccc1-n1ccn2c(SCC(=O)c3ccc(C)cc3C)nnc2c1=O` the figure was -10.37%.
For the compound `O=c1c2sccc2n2c(=O)n(Cc3ccc(F)cc3)nc2n1CCc1ccccc1`, the Inhibition is -5%.
As to `CCOc1ccccc1NC(=O)Cn1nc2c(Oc3cccc(OC)c3)nccn2c1=O`, the Inhibition is -8.27%.
In the case of `Cc1ccc(Oc2nccn3c(=O)n(CC(=O)Nc4ccccc4F)nc23)cc1`, the Inhibition is -5.76%.
On the same count and under the same terms, with `Cc1ccc(-c2cc3c4nn(CC(=O)Nc5ccc(Br)cc5)c(=O)n4ccn3n2)cc1C` the figure was -8.46%.
